From PubChem BioAssay (NCI)
About 83,000 compounds went through this panel and 20% of them were active in at least one assay; those are over-represented in the sample as a whole.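 Single-dose data. Exposure time 48 hours. Values below 10 considered active.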 Active and inactive are the calls of the source.

How the values were obtained:
Test in all cases: NCI-60 one-dose screen, 48 h (100 = growth as untreated, 0 = no growth, -100 = all killed)
Settings in all cases: 10 µM unless noted
[1] = test system: NCI-H23 lung
[2] = test system: NCI-H226 lung
[3] = test system: NCI-H322M lung
[4] = test system: HOP-62 NSCLC
[5] = test system: NCI-H460 lung
[6] = test system: HOP-92 NSCLC
[7] = test system: NCI-H522 lung
[8] = test system: A549/ATCC NSCLC
[9] = test system: 786-0 renal
[10] = test system: COLO 205 colon

Measured: growth

COc1cc2cc(COc3nccc(-c4ccc(Cl)cc4)n3)c(=O)[nH]c2cc1OC
inactive: [1] 88.5% | [2] 89.1% | [3] 79.6% | [4] 88.2% | [5] 86.2% | [6] 69.9% | [7] 108% | [8] 67.5% | [9] 80.9% | [10] 44.3%

O=[N+]([O-])c1cccc(-c2nc3sccn3c2-c2ccnc(NCCCNS(=O)(=O)c3ccc(F)cc3)n2)c1
active: [1] -7.3% | [2] -3.92% | [7] 0.116% | [8] 9.67% | [10] 4.52%
inactive: [3] 26.8% | [4] 12.5% | [5] 10.5% | [6] 46.2% | [9] 44.2%

COc1ccc(-c2nn(-c3ccccc3)cc2/C=C/C(=O)OCc2cn(-c3ccc(F)c(Cl)c3)nn2)cc1
inactive: [1] 72.6% | [2] 80.5% | [3] 92.1% | [4] 78.5% | [5] 96.7% | [6] 101% | [7] 65.2% | [8] 92.1% | [9] 101% | [10] 104%

Cc1ccc2c(c1)O/C(=C\c1cccc(OCC(=O)c3ccccc3)c1)C2=O
inactive: [1] 97.4% | [2] 93.6% | [3] 116% | [4] 90.3% | [5] 107% | [6] 75.2% | [7] 70.3% | [8] 81.6% | [9] 91.1% | [10] 101%

COc1cc(-c2nc3ccccc3s2)ccc1NC(=O)COc1ccc(Cl)cc1
inactive: [1] 38.3% | [2] 60% | [3] 71% | [4] 29.1% | [5] 13.4% | [7] 38.6% | [8] 49.2% | [9] 16.8% | [10] 52.8%
active: [6] 8.1%

Cc1ccc2c(c1)C(=O)/C(=C/c1ccc(OCC(=O)c3ccccc3)cc1)O2
inactive: [1] 84.7% | [2] 69.4% | [3] 108% | [4] 87.5% | [5] 108% | [6] 66.8% | [7] 89.2% | [8] 81.6% | [9] 86.8% | [10] 107%

CC(=O)O[C@H]1CC[C@]2(C)[C@H]3CC[C@@H]4[C@H]5[C@H](C(C)C)CC[C@]5(C(=O)OCC(CO)(CO)N=C(N)N)CC[C@@]4(C)[C@]3(C)CC[C@H]2C1(C)C
active: [5] -32.4% | [7] -69.6% | [10] -89.9%
inactive: [1] 77.7% | [2] 91.4% | [3] 70.2% | [4] 86.1% | [6] 32% | [8] 54.6% | [9] 74.3%

COc1ccc(-c2csc(NC(=O)CN3CCN(c4cc5c(cc4F)c(=O)c(C(=O)O)cn5C4CC4)CC3)n2)cc1
inactive: [2] 16% | [3] 17.1% | [4] 15.4% | [9] 24.4% | [10] 12.6%
active: [1] 9.73% | [5] 3.8% | [6] -17.2% | [7] -9.19% | [8] 9.1%

COc1ccc(C(=O)/C=C/c2cc3ccccc3[nH]c2=O)cc1
active: [5] 3.4% | [7] -31%
inactive: [1] 11.9% | [2] 64.5% | [3] 61.5% | [4] 29.7% | [6] 34.6% | [8] 42.3% | [9] 33.5% | [10] 66.9%

COc1cc(OC)c(/C=C/c2cc[n+](C)c3ccccc23)c(OC)c1
active: [3] 6.52% | [5] 4.59% | [6] -10.8% | [7] -35.3% | [8] 8.24% | [10] -83.9%
inactive: [1] 17.3% | [2] 23.1% | [4] 17.1% | [9] 26.1%

O=C(Cc1ccccc1)c1ccc(Cl)cc1
inactive: [1] 95.4% | [2] 99% | [3] 108% | [4] 100% | [5] 109% | [6] 104% | [7] 93.8% | [8] 69.3% | [9] 94.5% | [10] 125%

O=C1NC(=O)C(CC(=O)n2c(-c3ccccc3)nc3ccccc32)C(=O)N1
inactive: [1] 97.4% | [2] 97.7% | [3] 100% | [4] 94.4% | [5] 102% | [6] 97.5% | [7] 93% | [8] 101% | [9] 99.7% | [10] 118%

COc1ccc(-c2nn(-c3ccccc3)cc2/C=C2\SC(=O)NC2=O)cc1
inactive: [1] 94.8% | [2] 98.9% | [3] 117% | [4] 101% | [5] 97.5% | [6] 96.6% | [7] 81.6% | [8] 105% | [9] 81.1% | [10] 123%

N#Cc1c2c(nc3n[nH]c(N)c13)CCCC2
inactive: [1] 99.6% | [2] 110% | [3] 128% | [4] 100% | [5] 108% | [6] 79% | [7] 104% | [8] 108% | [9] 106% | [10] 148%

O=C(Nc1cccc2c1C(=O)c1cccc(Nc3cccc4c3C(=O)c3cccc(NC(=O)c5ccccc5)c3C4=O)c1C2=O)c1ccccc1
inactive: [1] 108% | [2] 102% | [3] 112% | [4] 104% | [5] 113% | [6] 90.7% | [7] 112% | [8] 90.1% | [9] 117% | [10] 117%

CCCCOc1ccc(NC(=O)n2nc(NC(C)=O)c3cc(NC(C)=O)ccc32)cc1
inactive: [1] 101% | [2] 99% | [3] 99.4% | [4] 108% | [5] 102% | [6] 93% | [7] 91.7% | [8] 102% | [9] 93.2% | [10] 121%

Cc1[nH]n(-c2ccccc2)c2nc3nncc3c(-c3ccc(Cl)cc3)c12
inactive: [1] 103% | [2] 104% | [3] 114% | [4] 110% | [5] 102% | [6] 76.2% | [7] 105% | [8] 84.9% | [9] 100% | [10] 111%

Cc1cc2cc3cc(C)c(N(C)C)cc3[n+](C)c2cc1N(C)C
active: [6] -34.6% | [7] -5.03% | [10] -19.2%
inactive: [1] 28.3% | [2] 51.6% | [3] 25.4% | [4] 30% | [5] 10.9% | [8] 25.8% | [9] 26.7%

COc1c(Cl)cc(Cl)cc1Cl
inactive: [1] 108% | [2] 110% | [3] 129% | [4] 97.5% | [5] 97.8% | [6] 116% | [7] 103% | [8] 116% | [9] 112% | [10] 116%

COc1ccc(S(=O)(=O)NCCNc2nccc(-c3c(-c4cccc(N)c4)nc4sccn34)n2)cc1
inactive: [1] 103% | [2] 96.1% | [3] 111% | [4] 110% | [5] 99.6% | [6] 96.2% | [7] 91.2% | [8] 99.6% | [9] 99% | [10] 106%

COc1ccc(C(=O)c2sc3nc4c(c(C(F)(F)F)c3c2N)CN(C(C)=O)CC4)cc1OC
active: [6] -0.986%
inactive: [1] 90.5% | [2] 78.2% | [3] 93.1% | [4] 87% | [5] 95.8% | [7] 78.5% | [8] 91% | [9] 91.9% | [10] 92.4%

O=C(CO[N+](=O)[O-])Nc1ccc(C(=O)/C=C/c2ccc(Cl)cc2)cc1
active: [1] 5.49%
inactive: [2] 81.7% | [3] 71.5% | [4] 94.1% | [5] 84.9% | [6] 66.8% | [7] 38.7% | [8] 67.6% | [9] 75% | [10] 36.1%

C[C@]12C[C@@H](c3ccoc3)OC(=O)[C@@H]1CC[C@]1(C)[C@@H]2CC[C@@H](O)[C@]1(C)O
inactive: [1] 76.1% | [2] 107% | [3] 99.2% | [4] 49.4% | [5] 50.1% | [6] 54.2% | [7] 55.5% | [8] 49.5% | [9] 84% | [10] 40.9%

O=C1CC(c2nc3ccccc3[nH]2)CN1C1CCCCC1 (stereo not given)
inactive: [1] 89.8% | [2] 95.4% | [3] 103% | [4] 94.9% | [5] 109% | [6] 91.3% | [7] 89.3% | [8] 104% | [9] 110% | [10] 102%

CC/C(=C(\c1ccccc1)c1ccc(OCCNC)cc1)c1ccccc1
active: [1] -90.5% | [2] -84.1% | [3] -99.5% | [4] -64.2% | [5] -71.3% | [6] -85.6% | [7] -74.9% | [8] -39.2% | [9] -92.7% | [10] -85.5%

COc1ccc(C(=O)/C=C/c2c[n+](=O)c3ccc(F)cc3n2[O-])cc1
inactive: [1] 98.7% | [2] 102% | [3] 118% | [4] 104% | [5] 119% | [6] 85.7% | [7] 109% | [8] 108% | [9] 110% | [10] 127%

O=C1C(Cl)=C(Cl)C(=O)c2c1nc1n2CCCC1
active: [10] 5.79%
inactive: [1] 74.3% | [2] 109% | [3] 52.7% | [4] 97.1% | [5] 39.9% | [6] 102% | [7] 85.2% | [8] 98.4% | [9] 94.7%
